Data reported in PubChem BioAssay AID2057 (The Scripps Research Institute Molecular Screening Center, 2009).
Among all 320,000 compounds or so, about 2,100 (0.66%) were called active. This is one part of a sample in which actives are shown more often than they occur.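 Rule for the calls: active = inhibition above the mean inhibition of all tested compounds plus 3 SD, set per campaign (cut at about 40% in these data); inactive = the rest.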

These molecules were tested against Induced myeloid leukemia cell differentiation protein Mcl-1 (Homo sapiens) (UniProt Q07820) (assay: MCL1-BIM peptide interaction disruptors – biochemical, fluorescence polarization, primary screen (AID 2057;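 note: 0% = DMSO wells and 100% = unlabeled Bim-BH3 peptide control; higher means more loss of mP so more displacement of Bim peptide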)). Conditions: GST-MCL1 / FITC-Bim-BH3 fluorescence polarization; at 10.9 µM; active compounds read high.
Chain of Induced myeloid leukemia cell differentiation protein Mcl-1 (Homo sapiens) (Q07820 whole entry, looked up): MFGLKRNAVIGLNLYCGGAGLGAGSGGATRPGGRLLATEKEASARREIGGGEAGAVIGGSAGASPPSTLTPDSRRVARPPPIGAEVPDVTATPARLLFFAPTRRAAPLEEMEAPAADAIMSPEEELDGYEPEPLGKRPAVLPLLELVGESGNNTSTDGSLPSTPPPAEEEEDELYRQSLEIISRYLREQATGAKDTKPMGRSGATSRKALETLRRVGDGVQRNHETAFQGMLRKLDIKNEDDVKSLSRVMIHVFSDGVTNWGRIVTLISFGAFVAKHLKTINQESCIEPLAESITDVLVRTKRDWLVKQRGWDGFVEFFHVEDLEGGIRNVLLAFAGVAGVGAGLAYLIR
In the case of `CCOC(=O)C1CCCN(C(=O)COc2ccc(N(C)S(=O)(=O)c3ccc(C)cc3)cc2)C1` (configuration not stated), the inhibition is reported as -2.82% (inactive).
With `C[N+](C)(CCCCCC[N+](C)(C)CCCN1C(=O)c2cccc3cccc(c23)C1=O)CCCN1C(=O)c2cccc3cccc(c23)C1=O` the inhibition was -10.5% (inactive).
For `O=C(COC(=O)c1ncc(Cl)c(Cl)c1Cl)NNC(=O)c1ccccc1`, the inhibition was 5.89% (inactive).
In the case of `COC(=O)c1cc(OCC(=O)NC2CCCc3ccccc32)cc(C(=O)OC)c1` (configuration not stated), the inhibition is reported as 40.6% (active).
In the case of `O=C(NNS(=O)(=O)c1ccccc1)c1cnn(-c2ccc(Cl)cc2)c1C(F)(F)F`, the inhibition is reported as 6.42% (inactive).
In the case of `O=C(COC(=O)/C=C/c1ccc(OC(F)F)cc1)NC1CCCCC1`, the inhibition is reported as -2.99% (inactive).
`O=C(NCCSCc1ccccc1)c1ccc(Cl)c(S(=O)(=O)N2CCOCC2)c1` was tested, and the inhibition was 1.14% (inactive).
For `c1ccc2c(c1)CSc1sccc1C2=C1CCNCC1`, the inhibition was 8.84% (inactive).
For `COc1ccc(SCCN2CCN(CC(C)C)CCC2=O)cc1`, the inhibition was -4.27% (inactive).
For `CC(C)c1ccc2oc(=O)cc(CN3CCN(Cc4ccccc4)CC3)c2c1`, the inhibition was -0.09% (inactive).
In the case of `NC1=NC2(CCCCC2)N(c2ccc(F)cc2F)C(N)=N1`, the inhibition is reported as 10.2% (inactive).
`CC[C@@H](C)[C@H](NC(=O)CCc1c(C)c2cc3c4c(oc3c(C)c2oc1=O)CCCC4)C(=O)O` was tested, and the inhibition was 8.32% (inactive).
For `Cc1cc(O)c(Sc2ccccc2)c(=O)o1`, the inhibition was 2.06% (inactive).
In the case of `CC1(NC(=O)CCS(=O)(=O)c2ccc(Cl)cc2)CCS(=O)(=O)C1` (configuration not stated), the inhibition is reported as -1.26% (inactive).
For `COc1ccc(Nc2cc(Cl)ccc2C(=O)O)cn1`, the inhibition was 62.7% (active).
For `CCCCC(NS(=O)(=O)c1ccc(C)cc1)C(=O)Oc1ccc2c3c(c(=O)oc2c1)CCC3` (configuration not stated), the inhibition was 1.03% (inactive).
With `O=C(O)c1ccc(S(=O)(=O)N2CCOCC2)o1` the inhibition was -0.62% (inactive).
For `COc1cccc(-c2nc(CS(=O)CC(=O)NCc3ccc(F)cc3)c(C)o2)c1` (configuration not stated), the inhibition was 0.44% (inactive).
In the case of `CSc1c(SCc2ccccc2)cnn(Cc2ccccc2)c1=O`, the inhibition is reported as 181% (active).
For `O=c1c2ccccc2oc2nc(C3CCCCC3)n(Cc3ccco3)c(=O)c12`, the inhibition was 2.28% (inactive).
With `CCN(CC(=O)NCC(=O)Nc1cccc(C)c1C)Cc1ccccc1` the inhibition was -6.88% (inactive).
For `COc1ccc(C2/C=C\CN(S(=O)(=O)c3cccs3)CC(=O)N2Cc2ccc(F)cc2)cc1` (configuration not stated), the inhibition was 3.81% (inactive).
In the case of `O=C(C1CCC1)N1CCN(S(=O)(=O)c2ccc([N+](=O)[O-])cc2)CC1`, the inhibition is reported as -7.38% (inactive).
In the case of `O=C(Cn1cnc2ccccc21)Nc1ccccc1-c1ccccc1`, the inhibition is reported as 6.02% (inactive).
With `Cc1ccc(S(=O)(=O)N[C@@H](Cc2ccccc2)C(=O)N2CCC(C(=O)N[C@H](C(=O)O)C(C)O)CC2)cc1` (some centres not stated) the inhibition was -6.49% (inactive).
For `Cc1ccc(S(=O)(=O)N2CC(C)N(S(C)(=O)=O)C2)cc1` (configuration not stated), the inhibition was 7.35% (inactive).
In the case of `CN(c1ccc(OCC(=O)O)cc1)S(=O)(=O)c1ccc2ccccc2c1`, the inhibition is reported as 15.4% (inactive).
`O=C(NCc1ccccn1)c1ccc2nc(-c3ccco3)c(-c3ccco3)nc2c1` was tested, and the inhibition was 106% (active).
`CCOc1ccc(C2C3=C(CCCC3=O)N(CC(=O)O)C3=C2C(=O)CCC3)cc1` was tested, and the inhibition was 17.6% (inactive).
For `Cc1ccc(C(=O)NC(=S)Nc2ccc(N3CCOCC3)cc2)cc1`, the inhibition was 46.3% (active).
With `O=C(C1=C(O)C(=O)N(Cc2ccccc2)C1c1ccco1)c1ccco1` (configuration not stated) the inhibition was 4.91% (inactive).
For `CCc1c(-c2ccccc2)nc(N)c(C#N)c1-c1cccs1`, the inhibition was 11.5% (inactive).
With `CC(Oc1ccccc1)C(=O)Nc1c2c(nn1-c1ccccc1)CS(=O)C2` (configuration not stated) the inhibition was 3.14% (inactive).
In the case of `COC(=O)c1sc(=S)n(-c2ccc(Cl)cc2)c1C`, the inhibition is reported as 1.56% (inactive).
For `COc1ccc(C2C3=C(CCCC3=O)N(CC(=O)O)C3=C2C(=O)CCC3)cc1`, the inhibition was 8.95% (inactive).
For `CC(=O)NC(C)(C)C1CC=C(C)/C(=N\O)C1` (configuration not stated), the inhibition was -0.57% (inactive).
With `CN(C)[C@@H]1C(=O)C(C(N)=O)=C(O)[C@@]2(O)C(=O)C3=C(O)c4c(O)ccc(Cl)c4[C@@H](O)[C@H]3C[C@@H]12` the inhibition was 31.5% (inactive).
In the case of `Cc1cc(C)cc(NC(=O)NCc2ccccn2)c1`, the inhibition is reported as 1.97% (inactive).
With `CC1(C)CCc2nc(SCc3ccccc3)c(C#N)cc2C1` the inhibition was -2.93% (inactive).
For `Cc1ccn2cc(-c3nonc3C)cc2c1`, the inhibition was 11.9% (inactive).
With `COc1ccc(Cl)cc1NC(=O)CCS(=O)(=O)c1cc2c(cc1C)NC(=O)CO2` the inhibition was 8.54% (inactive).
`NS(=O)(=O)c1ccc(N=Nc2c(O)[nH]c3ccc(Br)cc23)cc1` was tested, and the inhibition was 44.2% (active).
`COC(=O)N/N=C/c1c[n+]([O-])c2ccccc2[n+]1[O-]` was tested, and the inhibition was 5.75% (inactive).
`COc1cccc(NC(=O)C2C(c3ccccc3)C2(Cl)Cl)c1` (configuration not stated) was tested, and the inhibition was 6.86% (inactive).
In the case of `COc1ccc(CC(=O)Nc2c3c(nn2-c2cccc(Cl)c2)CS(=O)C3)cc1` (configuration not stated), the inhibition is reported as -2.25% (inactive).
In the case of `COc1ccc(-c2nc(CS(=O)CC(=O)NCc3ccccn3)c(C)o2)cc1` (configuration not stated), the inhibition is reported as 111% (active).
`CCN(CC)CCNC(=O)c1sc2ncn(CC(=O)Nc3ccc(C)c(Cl)c3)c(=O)c2c1C` was tested, and the inhibition was -4.53% (inactive).
